PubChem BioAssay (NCATS)
Records with an inconclusive call do not appear. Entries that show only a call come without a potency. A number with no mark means an inactive call. Calls of active or inactive are those of the source. Calls come from the whole dose curve; as a rule, active = well fitted curve in the direction sought with a large enough effect; inconclusive = small, poorly fitted or top-dose-only effect, or another doubt; inactive = no such curve, though single readings can be large; an effect the other way counts as inactive or inconclusive.

What was measured:
[1] = biological target: Cellular tumor antigen p53 (Homo sapiens) (UniProt P04637); test: Primary qHTS for small molecule compounds that upregulate eGFP-tagged delta133p53alpha (in N-terminal) cells. (AID 2060322); conditions: NCI-H358 eGFP-delta133p53alpha fluorescence, 24 h; activation: active compounds read high; note: nearly all actives have a fitted effect of over 75% in size; note: potency is the fitted concentration of half-maximal effect
How it was run: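 NCI-H358 cells pre-induced 24 h with 10 ng/ml doxycycline to express N-terminal eGFP-delta133p53alpha, then dosed 24 h at 37C without doxycycline; fixed, Hoechst-stained, GFP intensity by laser scanning cytometry, normalized to DMSO (0%) and 57.5 uM 5-azacytidine (100%).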

[2] = biological target: Aldehyde dehydrogenase, mitochondrial (Homo sapiens) (UniProt P05091); test: qHTS for Inhibitors of the Aldehyde Dehydrogenase Family (ALDH2) Primary screen (AID 2061308); conditions: ALDH2 enzyme inhibition qHTS, 1536-well; series mostly up to 56 µM; note: nearly all actives have a fitted effect of over 55% in size
[3] = biological target: Retinaldehyde dehydrogenase 3 (Homo sapiens) (UniProt P47895); test: qHTS for Inhibitors of the Aldehyde Dehydrogenase Family (ALDH1A3) Primary screen (AID 2061315); conditions: ALDH inhibition qHTS; series mostly up to 56 µM

Chain of Cellular tumor antigen p53 (Homo sapiens) (P04637 whole entry, looked up): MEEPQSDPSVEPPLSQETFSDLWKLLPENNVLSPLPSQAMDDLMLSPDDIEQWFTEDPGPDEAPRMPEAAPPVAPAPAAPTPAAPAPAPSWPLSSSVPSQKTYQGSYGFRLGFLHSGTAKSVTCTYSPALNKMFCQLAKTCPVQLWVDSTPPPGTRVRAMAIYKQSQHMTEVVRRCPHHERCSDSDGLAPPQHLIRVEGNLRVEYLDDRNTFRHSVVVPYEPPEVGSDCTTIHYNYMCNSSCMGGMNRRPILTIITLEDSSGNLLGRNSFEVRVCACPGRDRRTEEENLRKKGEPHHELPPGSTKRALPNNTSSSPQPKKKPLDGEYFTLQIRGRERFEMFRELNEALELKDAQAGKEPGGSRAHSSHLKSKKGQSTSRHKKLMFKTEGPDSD

Row | Structure (SMILES) | Potency [1] | Potency [2] | Potency [3] | activation [1] [%]
1 | CC1=C[C@H]2O[C@@H]3[C@H](O)[C@@H](O)[C@](C)([C@@]2(CO)C[C@@H]1O)[C@]31CO1 | 7.57 µM (active) | inactive | inactive | –
2 | COC1CC(OC2CCC3(C)C(=CCC4C3CCC3(C)C(C(C)OC5OC(COC6OC(CO)C(O)C(O)C6O)C(O)C(O)C5O)CCC43O)C2)OC(C)C1OC1OC(C)C(O)C(OC)C1O (centres undefined) | – | inactive | inactive | 5.34
3 | C/C=C1/CN2CC[C@]34C(=Nc5ccccc53)[C@@H]2C[C@@H]1[C@H]4C(=O)OC | – | inactive | inactive | 17.9
